# Sampled rows, rich in hits. Any-hit rate of the full collection: about 2.6%.
# TRPV1 ag: human TRPV1 agonism. TRPV1-expressing cells, Fluo-8 calcium influx, agonist mode. activation, % at 8.33 µM. hit rate 0.19% among 320,000; in the data active = activation above about 80%; inconclusive = between about 30% and that limit; also: 0% is about no effect
#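 Fluo-8 calcium influx in TRPV1-expressing cells, kinetic read (ex 480/em 520 nm). Compound added and read 3 min for agonist activity, followed by capsaicin at EC20 final and 2 min further read for enhancement.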
# ClpP mod: qHTS Assay for Activators of ClpP. purified B. subtilis ClpP, FRET peptide cleavage, 20 min. Potency, µM (series often up to 57.5 µM), inactives show at the highest dose activity change, negative = active. hit rate 1.9% among 340,000; active = well fitted falling curve with a large enough effect; inconclusive = small, poorly fitted or top-dose-only effect; inactive = no such curve, though single readings can be large or run the other way; also: potency is read from the fitted curve at half-maximal effect; the source files actives as falling curves though it sought activators and does not explain the sign; nearly all actives have a fitted effect of over 65% in size
# Target sequence (P80244 whole entry, looked up): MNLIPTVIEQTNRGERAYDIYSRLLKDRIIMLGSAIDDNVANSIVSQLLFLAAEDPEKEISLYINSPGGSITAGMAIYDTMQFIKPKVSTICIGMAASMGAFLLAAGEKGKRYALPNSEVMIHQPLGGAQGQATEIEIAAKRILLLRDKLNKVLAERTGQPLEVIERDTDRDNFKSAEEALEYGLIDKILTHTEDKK
#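 FRET quenching reversal measured ClpP activation: 10 microg/mL B. subtilis ClpP at pH 8 with the FRET-FV decapeptide, read at 430 nm after 320 nm excitation. The 20-min minus 0-min signal was scaled between DMSO/no-enzyme wells and ADEP (5.8 microM final).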
# KCNH2 3.1 inh: inhibitors of human KCNH2 3.1 potassium channel isoform. U2OS KCNH2 3.1, thallium flux FluxOr; active compounds read low. activity change, % (tested at about 1.8 µM). hit rate 0.95% among 340,000. AID 720553;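 active = maximum activity change below -70%; inconclusive = maximum activity change from -70% to -50%; inactive = maximum activity change above -50%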;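 also: thallium influx rate constant from kinetic fluorescence after stimulation buffer; % is scaled to controls: 0 for no effect and ±100 for the full control effect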
#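 Thallium flux via FluxOr fluorescence (Red40 quencher, 45 min loading) in U2OS cells virally expressing the KCNH2 3.1 isoform (1.77 x 10^8 /mL virus, overnight at 37 C). Rate constants from 2-min kinetic reads post-stimulation, normalised to positive and negative controls.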
# p53 reactivator: restores transcriptional activity of mutant p53 | H1299 p53-A138V BP100-luciferase reporter, luminescence, 24 h | hit rate 0.063% among 320,000 | Potency, µM (doses to about 92.2 µM), inactives show at the top dose activity change, positive = activation, usual class: activators | AID 504706; active = well fitted activation curve with a large enough effect; inconclusive = small, poorly fitted or top-dose-only effect; inactive = no such curve, though single readings can be large or run the other way; also: potency is read from the fitted curve at half-maximal effect; % of control where 0% means no effect; nearly all actives have a fitted effect of over 45% in size
#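 p53-null H1299 cells stably carrying temperature-sensitive p53-A138V and a BP100-luciferase reporter were pinned with compounds (4-point, 1:5 series) and held 24 hrs at 37 deg C. Luminescence was read 10 min after detection reagent.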
# TRPV1 potentiator: enhances activation of the human vanilloid receptor TRPV1; TRPV1-expressing cells, Fluo-8 calcium influx, capsaicin EC20 potentiation; potentiation, % at 8.33 µM; hit rate 0.02% among 320,000; in the data active = potentiation above about 80%; inconclusive = between about 30% and that limit; also: 0% is about no effect
#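 Cells expressing TRPV1 were dye-loaded with Fluo-8 and read kinetically: 10 s baseline, 3 min after compound (agonist portion), then 2 min after EC20 capsaicin (allosteric enhancer portion). Calcium-bound dye fluorescence at 480/520 nm.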
# KCNH2 WT inh: blocks the wildtype human KCNH2 potassium channel | Q12809 | U2OS, BacMam KCNH2, thallium flux FluxOr; active compounds read low | activity change, % at 1.84 µM | hit rate 0.37% among 340,000;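 active = maximum activity change below -70%; inconclusive = maximum activity change between -70% and -50%; inactive = maximum activity change above -50%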; also: % is scaled to controls: 0 for no effect and ±100 for the full control effect
#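 U2OS cells were transduced with wild-type KCNH2 virus (2.03 x 10^8 / mL) for 4 h at room temperature, then cultured overnight at 37 C. Thallium flux was read with FluxOr dye. Rate constants were normalized to DMSO controls.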
# * hit, by the source's call; ? = inconclusive; nt = no result given; ! = not active in a repeat.
SMILES,TRPV1 ag,ClpP mod,KCNH2 3.1 inh,p53 reactivator,TRPV1 potentiator,KCNH2 WT inh
CCCCN(C)CCNC(=O)c1nn(-c2ccc(OC)cc2)c(=O)c2c1c1ccccc1n2C,8,-6%,-8,6%,-9,nt
O=C1NC(c2ccccc2)N=C2Oc3ccccc3C=C12 (stereo not drawn),nt,11µM*,nt,nt,nt,-2
O=C(Nc1ccccc1N1CCCCC1)c1ncoc1-c1ccc(F)cc1,3,28µM*,1,-2%,10,-6
CC(C)NC(=O)N(C)C[C@H]1Oc2ccc(NC(=O)Nc3ccccc3)cc2C(=O)N([C@@H](C)CO)C[C@@H]1C,nt,1%,-145*,2%,nt,19
CCOP(=O)(OCC)C(NC(=O)Nc1ccc(Cl)c(Cl)c1)C(N)=O (stereo not drawn),-9,16µM*,-4,-10%,9,-11
CCSc1nnc(-c2cccs2)o1,3,28µM*,8,?,-27,-7
CCC1(C)Cc2ccccc2-c2nc3n(c(=O)c21)CC(C(=O)O)S3 (stereo not drawn),-2,25µM*,3,-16%,6,8
CCCCOC(=O)Nc1ccc(C(N)=O)cc1,12,-1%,8,9%,-29,4
COC(=O)[C@H]1Cc2c([nH]c3ccccc23)[C@H](c2ccccc2)N1,-1,-4%,2,5%,17,-11
COc1ccc(-n2c(=O)c3ccccc3n(CC(=O)NCCc3ccc(OC)c(OC)c3)c2=O)cc1,nt,0%,nt,nt,nt,nt
COc1cccc(CN2CCC2(C)C(=O)Nc2cccc(Oc3ccccc3)c2)c1F (stereo not drawn),nt,-6%,nt,nt,nt,nt
CCOC(=O)c1nn(-c2ccc(F)cc2)cc1O,-1,nt,-7,?,24,4
O=C(NCCCN1CCOCC1)c1ccc(Br)cc1Br,5,nt,nt,3%,-10,nt
COc1ccc(C2(C(=O)Nc3nncs3)CCCC2)cc1,1,2%,-25,-1%,-5,-11
O=C(Cc1c(O)c2ccccc2[nH]c1=O)NC1CCCCCCC1,7,32µM*,7,-2%,-17,-17
CCN(CC)c1ccc(S(=O)(=O)N2CCOCC2)cc1NC(=O)c1cc(=O)c2ccccc2o1,1,-1%,-74*,?,1,0
COc1cccc(C(=O)Nc2nc3nc(C)c(C)c(=O)n3[nH]2)c1,nt,-1%,nt,nt,nt,nt
Cc1ccc(OCc2ccc(-c3nc(C#N)c(N4CCC(C)CC4)o3)o2)cc1,nt,4%,nt,nt,nt,nt
COc1ccc2[nH]c(C(O)C(O)c3nc4c(OC)c(OC)ccc4[nH]3)nc2c1OC (stereo not drawn),nt,-4%,nt,nt,nt,nt
Cn1c(COc2ccccc2)nnc1SCC(=O)c1cccc([N+](=O)[O-])c1,0,0%,-92*,0%,13,-6
Cc1nn(CC(=O)NCCCN2CCN(Cc3ccccc3)CC2)c(=O)c2cc(-c3ccccc3)nn12,0,0%,-49,7%,6,31
CCCCNc1c(-c2ccc(OC)c(SC(C)CC)c2)nc2cc(C)ccn12 (stereo not drawn),nt,27µM*!,-82*,7%,nt,3
Cc1cccn2c(NCc3ccc4c(c3)OCO4)c(-c3ccc(O)cc3)nc12,17,nt,-94*,-3%,-16,8
Cc1nc(-n2nc(C)c(Cc3ccccc3Cl)c2C)sc1C(=O)N1CCCCC1C (stereo not drawn),nt,0%,nt,nt,nt,nt
COc1ccc(-c2n[nH]c(=S)n2-c2cc(OC)ccc2OC)cc1,1,nt,30,-1%,5,-6
SMILES,TRPV1 ag,ClpP mod,KCNH2 3.1 inh,p53 reactivator,TRPV1 potentiator,KCNH2 WT inh
Cc1cc(C)n(CC(=O)O)n1,0,1%,-182*,-5%,13,-7
COc1ccc(C(=O)NCCC2=CCCCC2)cc1[N+](=O)[O-],88*,3%,-12,9%,-26,3
COc1ccc2c(c1)C1(Nc3ccccc3-c3nc4ccccc4n31)C(=O)N2 (stereo not drawn),0,1%,16,-7%,15,1
COc1ccc(-c2cc(C(=O)Oc3ccc(C)cc3)c3ccccc3n2)cc1,nt,4%,nt,nt,nt,nt
Cc1nc(C)c(CCNS(=O)(=O)c2ccc(C)c(C)c2)s1,nt,1%,nt,nt,nt,nt
COc1ccc(C(C)(O)c2nc(-c3cccc(C(F)(F)F)c3)cs2)cc1 (stereo not drawn),nt,1%,nt,nt,nt,nt
COc1ccc(-c2c(C)oc3c(CN4CCN(C)CC4)c(O)ccc3c2=O)cc1,-3,5%,0,-1%,-32,7
C[C@@H]1[C@H](c2ccccc2)OCCS(=O)(=O)N1Cc1ccc(Cl)cc1,nt,1%,nt,nt,nt,nt
CSc1ccc(/C=C(/NC(=O)c2ccco2)C(=O)N2CCCCC2)cc1,0,1%,13,-4%,29,-3
COc1ccccc1/C=C/CN1CCCC(CO)(Cc2cccc(Cl)c2)C1 (stereo not drawn),12,nt,-42,-1%,-4,0
N#Cc1ncc(-c2ccc3c(c2)OCCOCCOCCOCCOCCO3)nc1C#N,-2,32µM*,-8,-24%,1,-5
C[C@H](CO)N1C[C@H](C)[C@@H](CN(C)S(=O)(=O)c2ccc(F)cc2)Oc2c(NC(=O)NC3CCCCC3)cccc2C1=O,nt,-2%,2,-3%,nt,-7
Cc1cn([C@H]2C[C@H](O)[C@@H](/C=C/C(=O)NCCN3CCCCC3)O2)c(=O)[nH]c1=O,nt,-1%,nt,nt,nt,nt
O=c1c(S(=O)(=O)c2ccccc2)cn(Cc2ccccc2)c2cc(N3CCOCC3)c(F)cc12,nt,28µM*,nt,nt,nt,nt
COc1ccc(-c2c(NC(=O)C(C)C)n(C)c3ccccc3c2=O)cc1,-1,28µM*,3,0%,5,-18
CC1CCN(c2oc(-c3ccc(COc4ccccc4)o3)nc2C#N)CC1,nt,16µM*,nt,nt,nt,nt
CCOC(=O)Cc1cc(-c2ccc(O)cc2)nc2ccc3ccccc3c12,27,32µM*,15,-9%,-11,-14
CCc1ccc2c(Cl)c(C(=O)N/N=C/c3c[nH]c4ccccc34)sc2c1,-5,25µM*,2,1%,8,0
Cc1ccccc1-c1nn2c(=O)cc(CN3CCN(S(=O)(=O)c4ccc(Cl)cc4)CC3)nc2s1,nt,-1%,nt,nt,nt,nt
O=C(COc1ccc(-c2ccccc2)cc1)N1CCN(S(=O)(=O)Cc2ccccc2)CC1,-2,-2%,-75*,0%,-11,-3
COc1ccc(-c2nc[nH]c2[N+](=O)[O-])cc1,2,nt,-6,-3%,0,4
O=C(Nc1cccc(-c2cn3ccccc3n2)c1)c1cccc(Cl)c1,-12,-14%,-6,7%,8,4
Cc1cnc2ccccc2c1/C=C/c1ccc(N(C)C)cc1,nt,0%,nt,nt,nt,nt
CCOc1ccc(C(=O)Nc2ccc(N3CCN(C(=O)c4ccco4)CC3)cc2)cc1Br,nt,43%,?,nt,nt,-19
CN=Cc1c(NC)nc2c(C)cccn2c1=O,0,40µM*,27,-6%,20,8
COc1ccc2oc(C(=O)OCC(=O)NC(=O)NC(C)C)c(C)c2c1,21,32µM*,-22,4%,-12,1

# Source: PubChem
